In the supplement of paper PMC6555819:

Columns and labels:
Test in all cases: PBM binding z-score (relative to random genomic background probes); higher = stronger binding; sequences stand for … in GC…GCGATTGACAGCGTAGAATGAAGG
[1] = system: RARb homodimer (NR concentration 270 nM)
Method in brief: (§1)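 Custom Agilent 4×180K protein-binding microarrays carried double-stranded probes. Their 34-nt variable regions held direct-repeat seeds, single-nucleotide variants, half-site ablations and random human genomic background sequences. Arrays were incubated 1 h with ligand-free nuclear receptor dimers in PBS pH 7.4, 2% milk, 0.02% Triton X-100, 1 mM DTT, 0.2 mg/mL BSA and 0.4 mg/ml salmon testes DNA. Antibodies against each partner (one per run) detected binding, and scanned fluorescence was regression-normalized. Binding z-scores use random background probes as reference.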

[2] = system: RARg:RXRa (NR concentration 270 nM, RXRa partner concentration 90 nM)
Method in brief: as §1

[3] = system: RARg homodimer (NR concentration 270 nM)
Method in brief: as §1

[4] = system: RXRa DBDmut IVT, anti-RXR (DBD mutation: RXRa K156A/R161A, NR concentration 90 nM)
Method in brief: as §1

[5] = system: RXRa homodimer (NR concentration 180 nM)
Method in brief: as §1

[6] = system: THRa:RXRa (NR concentration 90 nM, RXRa partner concentration 90 nM)
Method in brief: as §1

[7] = system: THRa homodimer (NR concentration 90 nM)
Method in brief: as §1

[8] = system: VDR homodimer (NR concentration 270 nM)
Method in brief: as §1

Row | Sequence | PBM binding z-score [1] | PBM binding z-score [2] | PBM binding z-score [3] | PBM binding z-score [4] | PBM binding z-score [5] | PBM binding z-score [6] | PBM binding z-score [7] | PBM binding z-score [8]
1 | TCGAGTAAGTTAGGGGCATTCAGAATGGCGTCGA | 0.241 | 0.189 | -0.154 | 0.53 | 0.495 | 1.08 | -0.16 | 0.751
2 | GATACAGGGTTAAGGCCAGAGTACGCGTATTGAT | 1.34 | 1.7 | 1.1 | -0.0819 | 1.76 | 2.05 | 0.861 | 1.02
3 | ATCGAAAGGTTGAAGGTGAGTATACCCACCCGAA | 0.919 | 1.45 | 1.24 | -0.0221 | 2.38 | 0.997 | -0.184 | 0.162
4 | CCTACTGGGCCACGAAAGATCATTGATTCAGTGA | -0.335 | -0.154 | 0.283 | -0.361 | 0.0459 | -0.0965 | -0.393 | -0.52
5 | CCTCGGAGGACAGAAGGTCAGAGGTGTCCGCTTT | 3.67 | 3.28 | 2.68 | 0.0335 | 1.71 | 2.19 | -0.0182 | 0.148
6 | CCAGACTGGTGAAAGGTAACTCAGTCTGGTACGC | 0.104 | 0.0585 | -0.236 | -0.492 | 0.524 | 0.18 | -0.494 | -0.181
7 | AATACAGGGTCACTAGACCAGAGTAGGTACGAAT | 2.96 | 4.98 | 4.81 | 2.68 | 5.91 | 3.24 | 1.08 | 2.54
8 | CCTAGTTGGCCAGGAGGTCACACACCGGATATGA | 4.01 | 4.27 | 3.43 | 0.6 | 4.51 | 3.54 | 2.38 | 2.16
9 | AGTCAAAGTTCAGGGCGAGGTAACGTAAAGCACG | 3.56 | 5.13 | 4.99 | 2.95 | 3.15 | 3.64 | 1.28 | 2.15
10 | TCGAGTAGGCTACCAATGGGGCATTCAGCTTTCT | -0.245 | -0.505 | -0.706 | -0.0858 | -0.356 | -0.828 | -0.931 | -0.898
11 | CAAATTAGGTCACAGAGGTCAAAGTCCGTGCGTA | 5.59 | 7.24 | 7.81 | 3.72 | 7.43 | 4.73 | 3.68 | 6.37
12 | ATCGAAAGGTCGTGAGGTGATTATACAGAAAGGC | 2.49 | 4.47 | 3.99 | 1.6 | 5.42 | 3.17 | 1.15 | 1.07
13 | ATCTCTAGGTGACCAAGTTCAGTGAATGCCGAAC | 1.77 | 1.24 | 1.38 | 0.521 | 0.867 | 1.5 | 0.429 | 2.22
14 | TCATATGGGTAAACAGGTGAAAGTCCGTAAGTTA | 0.47 | 0.0718 | -0.135 | 0.95 | 0.566 | 0.434 | -0.368 | -0.103
15 | GCTGCTAGGTCAGGTTGGTCAGTTAACGGGTACG | 2.75 | 2.59 | 3.38 | 0.795 | 1.02 | 2.03 | 1.2 | 0.71
16 | CCAGACAGGTGAAAGGTAACTTAGTCTGGTACGC | 0.975 | 1.23 | 0.78 | 0.208 | 2.05 | 0.818 | -0.205 | -0.23
17 | TCGAGTAGGTTAGGGGGATTCAGAATGGCGTCGA | 0.809 | 0.0898 | 0.376 | 0.668 | 0.485 | 0.871 | 1.01 | 0.42
18 | AGTCAAAGTTCATTAGGTAACGTAAGATTCAGCT | 3.87 | 5.26 | 5.92 | 4.97 | 4.52 | 2.59 | 0.801 | 5.43
19 | AGAACGAGGGCAATGAGTTGATAGCACGGGTGGC | 0.844 | 0.952 | 1.54 | 1.78 | 0.91 | 0.824 | -0.00899 | 2.26
20 | GGACCGAGGGCAAGTTGATAGCAGAGTTTGATGG | 1.43 | 1.78 | 2.07 | 2.06 | 0.783 | 0.968 | -0.0674 | 1.67
21 | ATCTCTAGGTAAAGATAGTTGAGTGAATGCAAAT | -0.216 | 0.504 | 0.43 | 0.115 | 0.0675 | 0.495 | 0.0736 | 0.275
22 | CGTCGAAGGTCAGCAGGTCAGTGAAAGCGACGTG | 4.94 | 6.48 | 6.93 | 1.34 | 5.06 | 2.88 | 0.495 | 1
23 | TGTCAAAGATCAAAGGTAACGTAAGTATCCACAC | 0.261 | 1.26 | 0.761 | -0.668 | 2.36 | 1.54 | -0.401 | -0.267
24 | CAGCCTCGGTCAGGGCCAGTATAGGAGGAACGTT | 1.31 | 0.85 | 1.86 | -0.961 | -0.355 | -0.5 | -0.413 | -0.875
25 | TCTTGTAGATCAACAGGAGGTTAAGAGAGATCGA | 0.58 | 1.1 | 0.453 | 0.0129 | 0.887 | 1.01 | -0.746 | -0.539
26 | CGTCCAAGGTCTGAGAGGTCAGTGAATGCCGAGT | 3.72 | 2.97 | 3.36 | 0.83 | 2.29 | 2.52 | 1.29 | 2.01
27 | AGAACGAGGGCAATCAGTTGATAGCACGGGTGGC | 1.08 | 1.25 | 1.74 | 1.89 | 0.909 | 1.04 | 0.0484 | 1.61
28 | TTACCAAGGTTAGCTGAGGTCGTTGATCCAACTC | 2.06 | 1.68 | 1.41 | 0.854 | 1.84 | 5.01 | 2.13 | 2.87
